Results filed as inconclusive are left out. Unmarked numbers belong to inactive results. Activity calls are given as the source filed them. The call rests on the fitted dose curve; in most records, active means well fitted curve in the direction sought with a large enough effect; inconclusive means small, poorly fitted or top-dose-only effect, or another doubt; inactive means no such curve, though single readings can be large; an effect the other way counts as inactive or inconclusive.
Molecular target: Aldehyde dehydrogenase, mitochondrial (Homo sapiens) (UniProt P05091)
Assay: qHTS for Inhibitors of the Aldehyde Dehydrogenase Family (ALDH2) Primary screen (AID 2061308);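 further: plate controls were vehicle for no effect and reference inhibitor for full effect; nearly all actives have a fitted effect of over 55% in size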
Details: ALDH2 enzyme inhibition qHTS, 1536-well; series mostly up to 56 µM; activity change, negative = inhibition: at the top concentration

Structure (SMILES)	activity change, negative = inhibition
Fc1ccc(-c2nc(-c3c(F)cccc3F)[nH]c2-c2ccncc2)cc1	-2.4%
O=S(=O)(Nc1ccccc1)c1ccc(NCc2cccc(Cl)c2O)cc1	-5.22%
CC1(C)CC[C@]23CO[C@@]4(CCC5[C@@]6(C)CC[C@H](O[C@@H]7OC[C@H](O[C@@H]8O[C@H](CO)[C@@H](O)[C@H](O)[C@H]8O)[C@H](O)[C@H]7O[C@@H]7O[C@H](CO)[C@@H](O[C@@H]8O[C@H](CO)[C@@H](O)[C@H](O)[C@H]8O)[C@H](O)[C@H]7O)[C@@](C)(CO)C6CC[C@@]5(C)[C@]4(C)C[C@H]2OC2OCC(O)C(O)C2O)C3C1 (stereo not given in full)	-1.32% [at 11.2 µM]
CC(C)c1cc(C(C)C)c(S(=O)(=O)Nc2cccc3cccnc23)c(C(C)C)c1	9.84%
Cc1nc(C)c2c(n1)N(Cc1ccc(-c3ccccc3-c3nn[nH]n3)cc1)C(=O)CC2	-7.53%
Cc1noc(C)c1-c1ccc2ncnc(NCc3ccc(F)c(F)c3)c2c1	6.91%
O=C1CCCC2=C1C1(CCCC1)N=C(Nc1nc3ccccc3o1)N2	-18.9%
Cc1ccc(-c2ccc(=O)n(CC(=O)NCCc3cnc[nH]3)n2)cc1	-1.28%
Cn1nnnc1Sc1ncnc2scc(-c3cccc4ccccc34)c12	-12.1%
COc1ccc(-c2ccc(Nc3nc(-c4ccncc4)nc4ccccc34)cc2F)cc1F	8.4%
Cc1ccc(NS(=O)(=O)c2ccc3c(c2)CCC(=O)N3C)cc1Cl	12.5%
C#CCOc1ccc(C(C)=O)cc1-c1nnc2n1N=C(c1ccc(OC)c(OC)c1)CS2	3.38%
c1ccc(CNCc2nnc(-c3cc4ccccc4[nH]3)o2)cc1	9.25%
O=C1CCc2cc(S(=O)(=O)Nc3cccc4ccccc34)ccc2N1	0.454%
O=C(CSc1nnc(-c2cccc([S+](=O)([O-])N3CCCC3)c2)n1-c1ccccc1)Nc1cccc(C(F)(F)F)c1	-20.2%
CC(=O)c1ccc(N2CCN(S(=O)(=O)c3ccc(N4CCCC4=O)cc3)CC2)cc1	-2.96%
Cc1cccc(CNc2ccnc(-c3ccc(F)cc3F)n2)c1	16.5%
O=C(Nc1cccc(-c2nn3c(=O)cc(N4CCNCC4)nc3s2)c1)C1CCNCC1	15.4%
O=C(Nc1ccc2c(c1)OCCO2)Nc1nnc(-c2ccncc2)s1	5.75%
Cc1ccc(C2=NN(CC(=O)NCCc3ccccc3)C(=O)C2)cc1	7.18%

Structure (SMILES)	activity change, negative = inhibition
CC(=O)Nc1sc2c(c1C(=O)O)CCNC2	-2.07%
N#Cc1cc(NC(=O)Nc2nnc(-c3ccncc3)s2)ccc1Br	-8.25%
CCOc1ccc(CCNC(=O)c2ccc(C3(C(F)(F)F)N=N3)cc2)cc1OCC	-16.8%
CCOC(=O)C1CCN(C(=O)C2(NC(=O)Nc3ccccc3Cl)CCCCC2)CC1	4.11%
COc1ccc(OC)c(-c2nnc(NC(=O)Nc3ccc4ccccc4c3)s2)c1	-6.39%
CC[C@H]1OC(=O)[C@](C)(F)C(=O)[C@H](C)[C@@H](O[C@@H]2O[C@H](C)C[C@H](N(C)C)[C@H]2O)[C@](C)(OC)C[C@@H](C)C(=O)[C@@H](C)[C@H]2N(CCCCn3cc(-c4cccc(N)c4)nn3)C(=O)O[C@]12C	-9.96%
Cc1ccc(-n2c(=O)ccc(=O)n2CC(=O)NCCc2ccccc2)cc1	11.6%
Nc1nc(NCc2ccc(-c3cccnc3)cc2)c2ccccc2n1	10.2%
CC1=C(C(=O)Nc2nc3ccccc3s2)C(c2[nH]ncc2Cl)N=C(Nc2nc3ccccc3o2)N1 (stereo not given)	-10.1%
Cc1nc(-c2ccccc2)oc1-c1ccc2ncnc(NCCc3cnc[nH]3)c2c1	3.13%
CNc1oc(-c2cccs2)nc1C#N	2.53%
Cc1ccc(S(=O)(=O)Nc2cnccc2C(=O)Nc2ccc(S(=O)(=O)Nc3nccs3)cc2)cc1	7.33%
Cc1ccc(NC(=O)c2ccc(-c3nc4ccccc4[nH]3)cc2)cc1Br	2.26%
Cc1ccc(S(=O)(=O)N2CCN(c3nc(-c4ccco4)nc4ccccc34)CC2)cc1	6.46%
Cc1cccc(NS(=O)(=O)c2ccc3c(c2)CCC(=O)N3)c1	-3.37%
Cc1ccc(OCCn2c(CCNC(=O)C3CCCC3)nc3ccccc32)cc1	0.922%
O=[S+]([O-])(c1ccc2nsnc2c1)N1CCN([S+](=O)([O-])c2c(F)cccc2F)CC1	-2.56%
O=C(Cn1nc(-c2ccccc2)ccc1=O)NCCc1ccccc1	14.6%
CC(C)n1nc(Cc2cccc3ccccc23)c2c(N)ncnc21	6.99%
O=[S+]([O-])(Nc1ccccc1)c1ccc(NCc2ccc(Cl)cc2O)cc1	-0.0593%

Molecular target: Retinaldehyde dehydrogenase 3 (Homo sapiens) (UniProt P47895)
Assay: qHTS for Inhibitors of the Aldehyde Dehydrogenase Family (ALDH1A3) Primary screen (AID 2061315);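 further: plate controls were DMSO vehicle for no effect and reference inhibitor for full effect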
Details: ALDH inhibition qHTS; series mostly up to 56 µM; activity change, negative = inhibition: at the top concentration

Structure (SMILES)	activity change, negative = inhibition	Potency
Fc1ccc(-c2nc(-c3c(F)cccc3F)[nH]c2-c2ccncc2)cc1	7.23%	–
O=S(=O)(Nc1ccccc1)c1ccc(NCc2cccc(Cl)c2O)cc1	-3.72%	–
CC1(C)CC[C@]23CO[C@@]4(CCC5[C@@]6(C)CC[C@H](O[C@@H]7OC[C@H](O[C@@H]8O[C@H](CO)[C@@H](O)[C@H](O)[C@H]8O)[C@H](O)[C@H]7O[C@@H]7O[C@H](CO)[C@@H](O[C@@H]8O[C@H](CO)[C@@H](O)[C@H](O)[C@H]8O)[C@H](O)[C@H]7O)[C@@](C)(CO)C6CC[C@@]5(C)[C@]4(C)C[C@H]2OC2OCC(O)C(O)C2O)C3C1 (stereo not given in full)	1.39% [at 11.2 µM]	–
CC(C)c1cc(C(C)C)c(S(=O)(=O)Nc2cccc3cccnc23)c(C(C)C)c1	15.2%	–
Cc1nc(C)c2c(n1)N(Cc1ccc(-c3ccccc3-c3nn[nH]n3)cc1)C(=O)CC2	6.39%	–
Cc1noc(C)c1-c1ccc2ncnc(NCc3ccc(F)c(F)c3)c2c1	15.2%	–
O=C1CCCC2=C1C1(CCCC1)N=C(Nc1nc3ccccc3o1)N2	–	inactive
Cc1ccc(-c2ccc(=O)n(CC(=O)NCCc3cnc[nH]3)n2)cc1	3.85%	–
Cn1nnnc1Sc1ncnc2scc(-c3cccc4ccccc34)c12	1.41%	–
COc1ccc(-c2ccc(Nc3nc(-c4ccncc4)nc4ccccc34)cc2F)cc1F	7.94%	–
Cc1ccc(NS(=O)(=O)c2ccc3c(c2)CCC(=O)N3C)cc1Cl	7.96%	–
C#CCOc1ccc(C(C)=O)cc1-c1nnc2n1N=C(c1ccc(OC)c(OC)c1)CS2	17.6%	–
c1ccc(CNCc2nnc(-c3cc4ccccc4[nH]3)o2)cc1	15.9%	–
O=C1CCc2cc(S(=O)(=O)Nc3cccc4ccccc34)ccc2N1	-7.85%	–
O=C(CSc1nnc(-c2cccc([S+](=O)([O-])N3CCCC3)c2)n1-c1ccccc1)Nc1cccc(C(F)(F)F)c1	-2.56%	–
CC(=O)c1ccc(N2CCN(S(=O)(=O)c3ccc(N4CCCC4=O)cc3)CC2)cc1	-11.6%	–
Cc1cccc(CNc2ccnc(-c3ccc(F)cc3F)n2)c1	0.832%	–
O=C(Nc1cccc(-c2nn3c(=O)cc(N4CCNCC4)nc3s2)c1)C1CCNCC1	22.5%	–
O=C(Nc1ccc2c(c1)OCCO2)Nc1nnc(-c2ccncc2)s1	0.914%	–
Cc1ccc(C2=NN(CC(=O)NCCc3ccccc3)C(=O)C2)cc1	9.77%	–

Structure (SMILES)	activity change, negative = inhibition	Potency
CC(=O)Nc1sc2c(c1C(=O)O)CCNC2	-14.6%	–
N#Cc1cc(NC(=O)Nc2nnc(-c3ccncc3)s2)ccc1Br	-21.2%	–
CCOc1ccc(CCNC(=O)c2ccc(C3(C(F)(F)F)N=N3)cc2)cc1OCC	3.26%	–
CCOC(=O)C1CCN(C(=O)C2(NC(=O)Nc3ccccc3Cl)CCCCC2)CC1	0.377%	–
COc1ccc(OC)c(-c2nnc(NC(=O)Nc3ccc4ccccc4c3)s2)c1	16%	–
CC[C@H]1OC(=O)[C@](C)(F)C(=O)[C@H](C)[C@@H](O[C@@H]2O[C@H](C)C[C@H](N(C)C)[C@H]2O)[C@](C)(OC)C[C@@H](C)C(=O)[C@@H](C)[C@H]2N(CCCCn3cc(-c4cccc(N)c4)nn3)C(=O)O[C@]12C	1.56%	–
Cc1ccc(-n2c(=O)ccc(=O)n2CC(=O)NCCc2ccccc2)cc1	-3.18%	–
Nc1nc(NCc2ccc(-c3cccnc3)cc2)c2ccccc2n1	7.07%	–
CC1=C(C(=O)Nc2nc3ccccc3s2)C(c2[nH]ncc2Cl)N=C(Nc2nc3ccccc3o2)N1 (stereo not given)	19.8%	–
Cc1nc(-c2ccccc2)oc1-c1ccc2ncnc(NCCc3cnc[nH]3)c2c1	-12.2%	–
CNc1oc(-c2cccs2)nc1C#N	-2.18%	–
Cc1ccc(S(=O)(=O)Nc2cnccc2C(=O)Nc2ccc(S(=O)(=O)Nc3nccs3)cc2)cc1	26.1%	–
Cc1ccc(NC(=O)c2ccc(-c3nc4ccccc4[nH]3)cc2)cc1Br	3.23%	–
Cc1ccc(S(=O)(=O)N2CCN(c3nc(-c4ccco4)nc4ccccc34)CC2)cc1	20.7%	–
Cc1cccc(NS(=O)(=O)c2ccc3c(c2)CCC(=O)N3)c1	5.78%	–
Cc1ccc(OCCn2c(CCNC(=O)C3CCCC3)nc3ccccc32)cc1	-0.898%	–
O=[S+]([O-])(c1ccc2nsnc2c1)N1CCN([S+](=O)([O-])c2c(F)cccc2F)CC1	-6.55%	–
O=C(Cn1nc(-c2ccccc2)ccc1=O)NCCc1ccccc1	10.2%	–
CC(C)n1nc(Cc2cccc3ccccc23)c2c(N)ncnc21	4.17%	–
O=[S+]([O-])(Nc1ccccc1)c1ccc(NCc2ccc(Cl)cc2O)cc1	-4.2%	–

Source: PubChem BioAssay (NCATS)
